Assay results as given in PubChem BioAssay (NCI).
About 83,000 compounds went through this panel and 20% of them were active in at least one assay; those are over-represented in the sample as a whole.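 48-hour exposure, single concentration, 96-well plates; percent growth endpoint where 0 means no net growth. Active: below 10.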 Values without a mark were called inactive. Active and inactive are the calls of the source.

Tested on: SW-620 colon
Assay: NCI-60 one-dose screen, 48 h (100 = growth as untreated, 0 = no growth, -100 = all killed)
Settings: 10 µM

SMILES	growth
Nc1ccc(Sc2ccc3c4c2cccc4c(=O)n2c4ccccc4nc32)cc1	46.3%
O=C(c1ccccc1)C(Sc1ccccc1)c1ccccc1 (stereo not drawn)	57.8%
O=NN(CCCl)C(=O)Nc1ccc(NC(=O)N(CCCl)N=O)cc1	66.1%
Nc1nc(SCC#CCCl)c2[nH]cnc2n1	40.8%
NC(=O)C12C(=O)NC(=O)C1(C(=O)O)C21CCCC1 (stereo not drawn)	104%
C=C[C@]1(C)C=C2C(=O)[C@@]3(O)OC(=O)[C@@]4(CCCC(C)(C)[C@H]34)[C@@]2(O)CC1	-42% (active)
CCCn1c(=O)c2c(nc(-c3cccc(OCCCCl)c3)n2C)n(CCC)c1=O	76.6%
CCCCCCCC/C=C/CCCCCCCCC1=NCCN1CCO	40%
COc1ccc(CSc2nc3cc(OC)c(OC)cc3c(=O)n2-c2ccc(OC)cc2OC)cc1	90.3%
Cc1ccccc1C1=N[C@@H](Cc2ccccc2)C(=O)c2c(nc3ccccn23)N1	103%
COc1ccc(-c2ccccc2)cc1C(=O)c1ccc(-c2ccccc2)cc1	52.3%
C/C=C\COc1cc(C)c(Cl)cc1Cl	96.2%
CC(C)C[C@H](NC(=O)CCn1ccc2ccccc2c1=O)B(O)O	34.1%
COc1ccc(-c2[nH]ncc2/C=C/c2cc(C(F)(F)F)[nH]c(=O)n2)cc1	98.4%
c1ccc(COCC[P+](c2ccccc2)(c2ccccc2)c2ccccc2)cc1	14%
CC(=O)Oc1c(C)c(C)c2c(c1C)CCC(C)(CC(=O)OCCCCCCCCCCC[P+](c1ccccc1)(c1ccccc1)c1ccccc1)O2 (stereo not drawn)	-68.2% (active)
COc1cc(-c2nc3ccc(C)cc3[nH]2)ccc1OCc1nnc(-c2ccc(CC(C)C)cc2)o1	106%
N#Cc1c(-c2ccccc2)nc(SCC(=O)N2CCOCC2)[nH]c1=O	106%
Brc1ccc(-c2cn3ccnc3c(-c3ccc(Br)cc3)n2)cc1	25.4%

SMILES	growth
COc1cc(C2=Nc3c/c(=C\c4c(O)[nH]c5ccc(Cl)cc45)ccc3=N2)cc(OC)c1OC	-48.2% (active)
COc1cc(CSc2nc3ccc(Cl)cc3c(=O)n2-c2ccccc2)cc(OC)c1OC	79.7%
O=S(=O)(O)C1(O)CCCCC1	81.5%
CCc1cc2n(n1)-c1ncc(C(=O)OC)cc1Oc1ccccc1-2	106%
C/C(=N\NC(N)=S)C(C)(C)O	77.4%
COc1ccc(-c2cc(/C=C/C(=O)c3ccc(N)cc3)[nH]n2)cc1OC	10.2%
Nc1c(C(=O)NC2CCCCC2)sc2nc3c(cc12)C(=O)CCC3	98.8%
CC(=O)n1nc(C(=O)OC(C)(C)C)c2cc(F)c(F)cc21	94.1%
Nc1ccc2c(c1)Cc1cc(N)c(Cl)cc1-2	108%
Cc1ccc2c3c(cccc13)-c1ccccc1C2=O	93%
Nc1cc(O)cc(O)c1	107%
Fc1ccc(Nc2ccnc(N3CCN(c4ccnc5cc(Cl)ccc45)CC3)n2)cc1	63.2%
N/C(=N\O)c1cn(C2OC(CO)C(O)C2O)c2ncnc(N)c12 (stereo not drawn)	-12.1% (active)
COc1ccc(-c2nsc3c2NC(=O)CC3c2cccc(Cl)c2)cc1 (stereo not drawn)	25.7%
CCCCCc1cc[n+](CC(=O)c2ccc(Cl)cc2)cc1	83.2%
CC1(C)Cc2c(cn(Cc3ccccc3)c2-c2ccccc2)-c2oncc21	95.7%
CCc1nn2c(-c3cc(OC)c(OC)c(OC)c3)c(-c3cc(OC)c(OC)c(OC)c3)nc2s1	86.3%
CC1=CC2OC34COC3CC(OC(=O)C(F)(F)F)C4(C)C2(C)CC1 (stereo not drawn)	103%
O=[N+]([O-])c1ccc(-c2nc(Cl)c3c(n2)CCCC3)o1	56.8%
